Activity calls are given as the source filed them. Rule for the calls: active = hit-call score of the fitted dose curve at least 0.9, where 1 is the maximum; inactive = score below 0.9.
Tests used:
[1] = molecular target: Transcription factor E2F1 (Homo sapiens) (UniProt Q01094); test: ATG_E2F_CIS: Attagene CIS-FACTORIAL HepG2 Assay for human E2F Transcription Factor 1 (AID 2282935); conditions: HepG2 Attagene cis-reporter, E2F reporter RNA transcripts; actives raise or lower the signal
Summary of the method: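 HepG2 cells transiently transfected with multiplexed cis-element reporter units, dosed for 24 h. Reporter mRNA measured by RT-PCR, 6-FAM primer-extension labeling, HpaI digestion and capillary electrophoresis; bidirectional fit versus DMSO baseline.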

[2] = ATG_E_Box_CIS: Attagene CIS-FACTORIAL HepG2 Assay for human Enhancer Box (E-box) (AID 2282936); conditions: HepG2 E-box cis-reporter transcription, actives raise or lower the signal
Summary of the method: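 HepG2 cells transiently transfected with multiplexed cis-element reporter units sensing endogenous transcription factor activity; 24 h compound exposure. Reporter mRNA measured by RT-PCR, 6-FAM primer extension, HpaI digestion and capillary electrophoresis; bidirectional fit versus DMSO.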

[3] = ATG_M_61_CIS: Attagene CIS-FACTORIAL HepG2 Assay for M61 Transcription Factor (Internal Marker) (AID 2282937); conditions: HepG2 Attagene CIS-FACTORIAL M61 internal marker reporter; actives raise or lower the signal
Summary of the method: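 Background-control endpoint: HepG2 cells with cis-regulated reporter constructs, 24 h exposure, reporter mRNA detected via fluorescent primer extension and capillary electrophoresis; values from bidirectional fitting with DMSO baseline.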

[4] = ATG_EGR_CIS: Attagene CIS-FACTORIAL HepG2 Assay for human Early Growth Response 1 (EGR1) (AID 2282938); conditions: HepG2 Attagene CIS-FACTORIAL EGR reporter mRNA; actives raise or lower the signal
Summary of the method: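 Endpoint derived by bidirectional fitting versus DMSO vehicle. Method: cis-promoter reporter units transfected into HepG2, 24 h dosing, RNA isolation, RT-PCR with 6-FAM primer extension and HpaI digestion, then capillary electrophoresis fluorescence detection.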

[5] = ATG_M_19_CIS: Attagene CIS-FACTORIAL HepG2 Assay for M19 Transcription Factor (Internal Marker) (AID 2282939); conditions: HepG2 Attagene CIS-FACTORIAL M19 internal marker reporter; actives raise or lower the signal
Summary of the method: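 Readout: fluorescent reporter-transcript fragments by capillary electrophoresis after RT-PCR. Human HepG2 liver cells carried transfected MRTU constructs reporting endogenous transcription-factor activity; exposure 24 h. Gain or loss of signal fitted relative to DMSO.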

[6] = ATG_ERE_CIS: Attagene CIS-FACTORIAL HepG2 Assay for Estrogen Response Element (ERE) (AID 2282940); conditions: HepG2 ERE cis-reporter, Attagene RNA transcript; actives raise or lower the signal
Summary of the method: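 Readout: reporter mRNA induction by RT-PCR, FAM-labelled primer extension, HpaI digestion and capillary electrophoresis, 24 h after dosing transfected HepG2 cells. Endogenous transcription factors act on cis-element-regulated reporters. Gain or loss fitted against DMSO.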

[7] = ATG_Ets_CIS: Attagene CIS-FACTORIAL HepG2 Assay for human Erythroblast Transformation Specific (ETS) (AID 2282941); conditions: HepG2 ETS cis-reporter transcription, actives raise or lower the signal
Summary of the method: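 Human HepG2 hepatoma cells were transiently transfected with promoter-driven reporter constructs and treated for 24 hours. Reporter transcripts were quantified by RT-PCR with fluorescent primer extension; bidirectional curve fitting used DMSO as reference.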

[8] = molecular target: Hepatocyte nuclear factor 3-beta (Homo sapiens) (UniProt Q9Y261); test: ATG_FoxA2_CIS: Attagene CIS-FACTORIAL HepG2 Assay for human Forkhead box A2 (FOXA2) (AID 2282942); conditions: HepG2 cis-reporter transcription factor activity, 24 h; actives raise or lower the signal
Summary of the method: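 Measured: reporter mRNA induction or loss in HepG2 transiently carrying multiple cis-regulated reporter units, 24 h after dosing. Quantified by RT-PCR plus capillary electrophoresis, normalised to DMSO.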

[9] = ATG_FoxO_CIS: Attagene CIS-FACTORIAL HepG2 Assay for human Forkhead box O (FoxO) (AID 2282943); conditions: HepG2 Attagene cis-reporter, FoxO element, mRNA; actives raise or lower the signal
Summary of the method: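 HepG2 cells transiently transfected with cis-promoter-driven multiple reporter transcription units; 24 h after chemical dosing, reporter mRNA quantified by RT-PCR, fluorescent primer extension, HpaI digestion and capillary electrophoresis. Bidirectional fitting versus DMSO baseline.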

[10] = ATG_GLI_CIS: Attagene CIS-FACTORIAL HepG2 Assay for human Zinc Finger Protein GLI1 (AID 2282945); conditions: HepG2, Attagene cis-factorial reporter mRNA, GLI element; actives raise or lower the signal
Summary of the method: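 HepG2 cells transiently transfected with cis-promoter multiplexed reporter units report endogenous transcription factor activity. After 24 h chemical exposure, reporter mRNA was quantified by RT-PCR, 6-FAM labelling, HpaI digestion and capillary electrophoresis, with bidirectional fitting against DMSO.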

[11] = molecular target: Bile acid receptor (Homo sapiens) (UniProt Q96RI1); test: ATG_IR1_CIS: Attagene CIS-FACTORIAL HepG2 Assay for human Nuclear Receptor Subfamily 1 Group H Member 4 (NR1H4), IR1 submotif (AID 2282946); conditions: IR1 reporter transcription, actives raise or lower the signal
Summary of the method: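 Transient MRTU transfection, HepG2; 24 h dosing; RNA → RT-PCR → 6-FAM primer extension → HpaI digest → capillary electrophoresis fluorescence. Gain/loss of signal fitted relative to DMSO.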

[12] = ATG_ISRE_CIS: Attagene CIS-FACTORIAL HepG2 Assay for human Interferon Regulatory Factor 1 (IRF1) binding to an Interferon-Stimulated Response Element (ISRE) (AID 2282948); conditions: HepG2 ISRE cis-reporter (Attagene), mRNA transcription readout; actives raise or lower the signal
Summary of the method: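 Cell-based cis-reporter assay; HepG2; 24 h exposure; reporter mRNA by RT-PCR plus capillary electrophoresis fluorescence; activity in either direction scored relative to DMSO.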

[13] = ATG_M_06_CIS: Attagene CIS-FACTORIAL HepG2 Assay for M06 Transcription Factor (Internal Marker) (AID 2282950); conditions: HepG2 Attagene CIS-FACTORIAL M06 internal marker reporter; actives raise or lower the signal
Summary of the method: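 Terse: HepG2, transient MRTU transfection (FuGene 6), 24 h dosing; total RNA, oligo(dT) RT, PCR, FAM label, HpaI cut, capillary electrophoresis; bidirectional fit vs DMSO baseline; background-control endpoint.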

[14] = molecular target: Hepatocyte nuclear factor 6 (Homo sapiens) (UniProt Q9UBC0); test: ATG_HNF6_CIS: Attagene CIS-FACTORIAL HepG2 Assay for human Hepatocyte Nuclear Factor 6 (HNF6) (AID 2282952); conditions: HepG2 Attagene cis-factorial HNF6 reporter transcription; actives raise or lower the signal
Summary of the method: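 Reporter mRNA induction or loss in HepG2 after 24 h exposure; transient cis-MRTU transfection; fragments quantified by capillary electrophoresis; bidirectional analysis, DMSO as negative control.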

[15] = molecular target: Heat shock factor protein 1 (Homo sapiens) (UniProt Q00613); test: ATG_HSE_CIS: Attagene CIS-FACTORIAL HepG2 Assay for human Heat Shock Transcription Factor 1 (HSE) (AID 2282953); conditions: HepG2 HSE cis-reporter, Attagene RNA transcription; actives raise or lower the signal
Summary of the method: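 Read-out: fluorescence of reporter-specific RT-PCR fragments separated by capillary electrophoresis. HepG2 carrying transfected cis-element reporter units; 24 h dosing; activity fitted in both directions relative to DMSO baseline.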

[16] = ATG_MRE_CIS: Attagene CIS-FACTORIAL HepG2 Assay for human Metal Responsive Element (MRE) (AID 2282954); conditions: HepG2 MRE cis-reporter transcription, Attagene multiplex; actives raise or lower the signal
Summary of the method: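 HepG2 cells transiently transfected with multiple cis-element reporter units measure endogenous MTF1-driven transcription. After 24 h compound exposure, reporter mRNA is quantified by RT-PCR with 6-FAM labelling, HpaI digestion and capillary electrophoresis; bidirectional fits versus DMSO.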

[17] = ATG_GATA_CIS: Attagene CIS-FACTORIAL HepG2 Assay for human GATA Binding Protein (AID 2282944); conditions: HepG2 GATA cis-element reporter, Attagene multiplex mRNA; actives raise or lower the signal
Summary of the method: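 Read-out: fluorescent reporter mRNA fragments resolved by capillary electrophoresis after RT-PCR. Human liver HepG2 cells carried transiently transfected cis-regulated reporter constructs; chemicals incubated 24 h; gain or loss of signal fitted relative to DMSO.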

[18] = ATG_M_32_CIS: Attagene CIS-FACTORIAL HepG2 Assay for M32 Transcription Factor (Internal Marker) (AID 2282949); conditions: HepG2 Attagene cis-factorial M32 reporter, mRNA; actives raise or lower the signal;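 note: background control marker of the multiplexed CIS panel rather than a real target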
Summary of the method: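 Following 24 h chemical exposure of HepG2 cells transiently expressing cis-promoter reporter constructs, reporter transcript levels were determined by RT-PCR with fluorescent labelling and capillary electrophoresis, then fitted bidirectionally against DMSO.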

[19] = molecular target: Hypoxia-inducible factor 1-alpha (Homo sapiens) (UniProt Q16665); test: ATG_HIF1a_CIS: Attagene CIS-FACTORIAL HepG2 Assay for human Hypoxia Inducible Factor 1 (HIF1A) (AID 2282951); conditions: HepG2 Attagene cis-factorial HIF1a reporter transcription; actives raise or lower the signal
Summary of the method: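 Dosed 24 h, transfected HepG2 cells yielded total RNA whose reporter transcripts were RT-PCR-amplified and sized by capillary electrophoresis using fluorescent labelling; DMSO defined baseline, with gain and loss of signal both fitted.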

[20] = ATG_GRE_CIS: Attagene CIS-FACTORIAL HepG2 Assay for human Glucocorticoid Response Elements (GRE) (AID 2282947); conditions: HepG2 GRE cis-reporter, Attagene multiplex mRNA; actives raise or lower the signal
Summary of the method: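 HepG2 cells transiently transfected with multiple cis-promoter reporter units measure endogenous TF activity; 24 h compound exposure. Reporter mRNA quantified by RT-PCR, FAM labelling, HpaI digestion and capillary electrophoresis; bidirectional fit vs DMSO baseline.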

Measured: AC50

Chain of Hepatocyte nuclear factor 6 (Homo sapiens) (Q9UBC0 whole entry, looked up, the tested form may be a part): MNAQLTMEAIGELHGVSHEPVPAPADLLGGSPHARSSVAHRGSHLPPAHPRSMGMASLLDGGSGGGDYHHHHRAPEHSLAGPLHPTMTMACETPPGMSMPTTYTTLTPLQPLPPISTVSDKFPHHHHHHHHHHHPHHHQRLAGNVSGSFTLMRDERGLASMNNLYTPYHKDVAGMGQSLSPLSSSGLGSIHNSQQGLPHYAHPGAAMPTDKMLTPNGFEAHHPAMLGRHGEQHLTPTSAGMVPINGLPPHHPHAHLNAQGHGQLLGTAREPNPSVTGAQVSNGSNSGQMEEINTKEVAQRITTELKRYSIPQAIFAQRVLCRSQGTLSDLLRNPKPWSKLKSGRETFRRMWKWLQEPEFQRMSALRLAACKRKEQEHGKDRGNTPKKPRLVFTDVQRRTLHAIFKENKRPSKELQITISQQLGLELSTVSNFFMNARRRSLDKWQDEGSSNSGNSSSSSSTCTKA
Chain of Hepatocyte nuclear factor 3-beta (Homo sapiens) (Q9Y261 whole entry, looked up): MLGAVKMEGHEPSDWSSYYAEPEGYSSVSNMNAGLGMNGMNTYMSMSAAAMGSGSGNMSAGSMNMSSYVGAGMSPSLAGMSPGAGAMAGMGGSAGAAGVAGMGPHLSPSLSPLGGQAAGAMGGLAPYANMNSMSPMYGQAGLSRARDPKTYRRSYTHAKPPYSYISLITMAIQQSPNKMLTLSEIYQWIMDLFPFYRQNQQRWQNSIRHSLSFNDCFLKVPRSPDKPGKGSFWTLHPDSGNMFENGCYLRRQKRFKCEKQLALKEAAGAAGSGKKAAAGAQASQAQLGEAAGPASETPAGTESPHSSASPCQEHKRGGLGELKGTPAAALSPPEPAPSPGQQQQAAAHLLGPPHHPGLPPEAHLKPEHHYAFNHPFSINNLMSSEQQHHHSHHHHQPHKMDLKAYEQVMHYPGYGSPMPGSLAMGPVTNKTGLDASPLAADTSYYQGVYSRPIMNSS
Chain of Hypoxia-inducible factor 1-alpha (Homo sapiens) (Q16665 whole entry, looked up): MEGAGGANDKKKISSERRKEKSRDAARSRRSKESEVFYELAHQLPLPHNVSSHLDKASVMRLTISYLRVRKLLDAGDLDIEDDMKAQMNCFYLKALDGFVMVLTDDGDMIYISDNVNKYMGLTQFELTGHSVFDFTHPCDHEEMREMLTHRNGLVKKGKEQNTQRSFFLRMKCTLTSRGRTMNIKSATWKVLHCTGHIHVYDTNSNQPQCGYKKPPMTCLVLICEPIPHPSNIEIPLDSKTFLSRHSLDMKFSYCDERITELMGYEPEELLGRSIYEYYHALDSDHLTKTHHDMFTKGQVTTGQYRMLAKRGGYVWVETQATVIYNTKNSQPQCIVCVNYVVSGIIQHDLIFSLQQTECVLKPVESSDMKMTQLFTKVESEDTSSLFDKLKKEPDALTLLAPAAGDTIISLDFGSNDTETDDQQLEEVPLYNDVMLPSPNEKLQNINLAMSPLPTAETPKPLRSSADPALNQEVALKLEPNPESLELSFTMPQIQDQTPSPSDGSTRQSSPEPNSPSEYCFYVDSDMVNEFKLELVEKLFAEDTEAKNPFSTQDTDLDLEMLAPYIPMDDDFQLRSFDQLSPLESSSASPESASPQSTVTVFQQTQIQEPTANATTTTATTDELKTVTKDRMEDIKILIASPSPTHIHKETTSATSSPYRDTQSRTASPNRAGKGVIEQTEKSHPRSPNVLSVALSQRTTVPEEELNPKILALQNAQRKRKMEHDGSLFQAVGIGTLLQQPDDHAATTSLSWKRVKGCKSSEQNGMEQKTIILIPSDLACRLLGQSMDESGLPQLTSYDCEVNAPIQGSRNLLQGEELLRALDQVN
Chain of Bile acid receptor (Homo sapiens) (Q96RI1 whole entry, looked up): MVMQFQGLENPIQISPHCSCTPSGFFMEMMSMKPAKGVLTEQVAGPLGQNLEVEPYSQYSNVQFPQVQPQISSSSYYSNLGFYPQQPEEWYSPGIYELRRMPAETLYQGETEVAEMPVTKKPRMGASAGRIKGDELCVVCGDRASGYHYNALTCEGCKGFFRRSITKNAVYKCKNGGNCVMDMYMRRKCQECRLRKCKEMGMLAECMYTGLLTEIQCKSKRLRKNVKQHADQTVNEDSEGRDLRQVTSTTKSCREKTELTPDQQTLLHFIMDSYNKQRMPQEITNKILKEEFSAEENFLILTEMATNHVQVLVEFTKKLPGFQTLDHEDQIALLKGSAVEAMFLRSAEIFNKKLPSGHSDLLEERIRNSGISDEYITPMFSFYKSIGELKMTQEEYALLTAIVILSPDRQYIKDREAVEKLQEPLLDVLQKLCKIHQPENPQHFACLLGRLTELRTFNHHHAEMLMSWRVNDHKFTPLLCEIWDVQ
Chain of Transcription factor E2F1 (Homo sapiens) (Q01094 whole entry, looked up): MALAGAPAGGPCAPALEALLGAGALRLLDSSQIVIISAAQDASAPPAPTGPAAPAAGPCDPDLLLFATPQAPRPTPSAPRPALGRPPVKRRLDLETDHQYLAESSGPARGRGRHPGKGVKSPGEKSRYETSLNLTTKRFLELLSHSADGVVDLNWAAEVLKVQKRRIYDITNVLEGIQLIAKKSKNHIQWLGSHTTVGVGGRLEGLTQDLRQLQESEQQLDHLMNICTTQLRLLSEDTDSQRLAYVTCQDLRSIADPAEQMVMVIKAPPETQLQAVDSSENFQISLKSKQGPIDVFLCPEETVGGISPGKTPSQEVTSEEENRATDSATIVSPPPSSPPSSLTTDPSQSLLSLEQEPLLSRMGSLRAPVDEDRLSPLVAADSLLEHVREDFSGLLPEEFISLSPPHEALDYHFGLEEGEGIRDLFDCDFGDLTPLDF
Chain of Heat shock factor protein 1 (Homo sapiens) (Q00613 whole entry, looked up, the tested form may be a part): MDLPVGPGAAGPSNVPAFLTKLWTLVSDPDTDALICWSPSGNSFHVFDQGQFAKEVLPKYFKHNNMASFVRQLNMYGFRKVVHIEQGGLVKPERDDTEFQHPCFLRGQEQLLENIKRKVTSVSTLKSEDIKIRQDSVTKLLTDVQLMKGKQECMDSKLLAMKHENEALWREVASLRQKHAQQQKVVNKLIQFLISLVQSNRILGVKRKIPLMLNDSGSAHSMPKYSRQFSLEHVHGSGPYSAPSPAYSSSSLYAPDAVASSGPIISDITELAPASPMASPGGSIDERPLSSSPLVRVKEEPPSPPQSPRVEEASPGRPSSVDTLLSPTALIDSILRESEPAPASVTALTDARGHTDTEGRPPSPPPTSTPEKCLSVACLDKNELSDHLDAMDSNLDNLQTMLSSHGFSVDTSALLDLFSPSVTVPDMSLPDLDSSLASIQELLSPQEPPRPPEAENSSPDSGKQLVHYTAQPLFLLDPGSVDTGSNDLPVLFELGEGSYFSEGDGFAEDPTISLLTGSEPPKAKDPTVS

CC1=CC[C@@H](C(C)(C)O)CC1
not listed: [17] | [18] | [19] | [20]
inactive: all other assays above

NS(=O)(=O)c1cc(C(=O)O)c(NCc2ccco2)cc1Cl
not listed: [8] | [11] | [14] | [20]
inactive: all other assays above

COc1ccc(N)c(C)c1
active: [6] 25.5 µM
not listed: [5] | [17] | [20]
inactive: all other assays above

CC(=O)CC(C)(C)C1CCCCC1
not listed: [11] | [17] | [19] | [20]
inactive: all other assays above

C/C=C(\C)C(=O)OC/C=C(\C)CCC=C(C)C
active: [6] 39 µM
not listed: [5] | [11] | [15] | [16]
inactive: all other assays above

CC(=O)C1=C(C)[C@@H]2C[C@@]3(C1)[C@H](C)CC[C@H]3C2(C)C
active: [1] 139 µM | [3] 75.3 µM | [6] 68.1 µM | [10] 166 µM | [12] 73.2 µM | [18] 148 µM | [14] 186 µM | [15] 24.5 µM | [16] 146 µM
inactive: [2] | [4] | [7] | [8] | [9] | [17] | [11]

c1ccc(Cc2ccccc2)cc1
not listed: [6] | [20]
inactive: all other assays above

Cc1cccc(C)c1
not listed: [6] | [11] | [20]
inactive: all other assays above

O=S(=O)(O)c1cc(S(=O)(=O)O)c2c(N=Nc3ccccc3)c(O)ccc2c1
not listed: [6] | [13] | [16]
inactive: all other assays above

CCCCCC(=O)O[C@]1(C(C)=O)CC[C@H]2[C@@H]3CCC4=CC(=O)CC[C@]4(C)[C@H]3CC[C@@]21C
active: [10] 57.7 µM | [12] 16.3 µM | [19] 33.2 µM | [15] 32 µM | [16] 13 µM
not listed: [6] | [18] | [20]
inactive: all other assays above

S=c1[nH][nH]c(=S)s1
not listed: [6] | [11] | [12] | [13]
inactive: all other assays above

OCCCO
not listed: [5] | [11] | [16] | [18]
inactive: all other assays above

CCC(C)C1CCCCC1=O (stereo not given)
not listed: [6] | [11] | [20]
inactive: all other assays above
